Assay outcomes from PubChem BioAssay.
3T3 cytotox: Cytotoxic Profiling in NIH 3T3 Cell Line of Diverse Libraries Using Quantitative High-Throughput Screening; NIH 3T3 viability, CellTiter-Glo ATP luminescence, 48-72 h; Potency, µM (doses to about 96.7 µM), for inactives: at the highest dose activity change, negative = cytotoxicity, usual class: inhibitors; actives 4.3% (n = 94,000); AID 1345082, 2018; further: on the % scale 0 is the no-effect control and ±100 the full control effect; nearly all actives have a fitted effect of over 55% in size
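Mouse fibroblast NIH 3T3 cells, 400 per well, received compound via pintool and were incubated for 48 or 72 hr prior to CellTiter-Glo ATP luminescence measurement.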
hNpr1 antagonist: Natriuretic polypeptide receptor (hNpr1) antagonism - Primary qHTS. HEK293 hNpr1 GloSensor cGMP, ANP-stimulated luminescence. Potency, µM (top dose mostly 46.3 µM), for inactives: at the top dose activity change, negative = inhibition, actives largely listed as inhibitors. actives 1.6% (n = 76,000); calls by dose curve; further: on the % scale 0 is the no-effect control and ±100 the full control effect; nearly all actives have a fitted effect of over 60% in size
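HEK293 cells stably expressing human Npr1 and cGMP GloSensor pGS-40F, loaded 2 h with 2% GloSensor reagent, given compound 30 min at room temperature. Luminescence read before and 20 min after 0.1 nM hNppA.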
HEK293 tox: Cytotoxic Profiling in HEK 293 Cell Line of Diverse Libraries Using Quantitative High-Throughput Screening. actives 6.6% (n = 94,000). Potency, µM (highest dose often 115 µM), for inactives: top-dose activity change, negative = cytotoxicity, hits mostly inhibitors. HEK 293 viability, ATP luminescence (CellTiter-Glo), 48-72 h; further: on the % scale 0 is the no-effect control and ±100 the full control effect; nearly all actives have a fitted effect of over 60% in size
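250 HEK 293 cells/well; compound by pintool; incubated 48 or 72 hr at 37 degree Celsius; CellTiter-Glo added, 10 min RT, luminescence imaged.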
FLuc inh: Firefly luciferase inhibition profiling of diverse chemical library using quantitative high-throughput screening; actives 2.5% (n = 76,000); purified P. pyralis luciferase, luminescence, biochemical; Luciferin 4-monooxygenase (Photinus pyralis), P08659; Potency, µM (series often up to 115 µM), most hits filed as inhibitors; further: on the % scale 0 is the no-effect control and ±100 the full control effect; nearly all actives have a fitted effect of over 65% in size
Target sequence (P08659 whole entry, looked up): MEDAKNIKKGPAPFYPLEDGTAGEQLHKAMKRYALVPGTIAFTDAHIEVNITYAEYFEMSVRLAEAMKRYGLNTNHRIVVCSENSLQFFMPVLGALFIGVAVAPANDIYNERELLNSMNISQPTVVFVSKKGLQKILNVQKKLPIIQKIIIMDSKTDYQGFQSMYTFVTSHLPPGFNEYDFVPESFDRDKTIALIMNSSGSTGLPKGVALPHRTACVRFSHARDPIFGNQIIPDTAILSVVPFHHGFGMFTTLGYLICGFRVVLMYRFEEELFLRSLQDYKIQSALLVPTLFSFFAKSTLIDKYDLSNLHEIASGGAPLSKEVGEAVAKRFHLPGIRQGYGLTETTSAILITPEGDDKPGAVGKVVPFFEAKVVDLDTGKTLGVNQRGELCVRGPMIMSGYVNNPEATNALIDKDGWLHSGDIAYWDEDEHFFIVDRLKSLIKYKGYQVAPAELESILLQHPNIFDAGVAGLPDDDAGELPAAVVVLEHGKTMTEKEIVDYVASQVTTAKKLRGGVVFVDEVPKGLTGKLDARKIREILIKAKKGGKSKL
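Purified 10nM P. pyralis luciferase with 10uM D-luciferin and 10uM ATP in 50mM Tris acetate pH 7.5, 10mM Mg acetate, 0.01% Tween-20, 0.05% BSA. qHTS titration; luminescence read by CCD imager.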
GPT2 inhibitor: Primary qHTS assay for inhibitors of Glutamate pyruvate transaminase 2 (GPT2). Alanine aminotransferase 2 (Homo sapiens), Q8TD30. Recombinant GPT2, coupled pyruvate oxidase/HRP Amplex Red fluorescence. Potency, µM (top dose mostly 57.7 µM), without a hit: top-dose activity change, negative = inhibition, usual class: inhibitors. actives 0.25% (n = 100,000); further: on the % scale 0 is the no-effect control and ±100 the full control effect; nearly all actives have a fitted effect of over 60% in size
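Inhibition is scored from Amplex Red fluorescence generated when pyruvate oxidase and HRP act on pyruvate released by GPT2. Reactions contain 10ng/uL enzyme, 250uM a-KG and 2mM L-alanine and run 30 min at room temperature.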
NPR1 antag cnf: Natriuretic polypeptide receptor (hNpr1) antagonism - Confirmation | HEK293 hNpr1 cGMP GloSensor luminescence, ANP-stimulated | actives 76% (n = 1,400) | Potency, µM (doses to about 57.6 µM), inactives show at the top dose activity change, negative = inhibition, usual class: inhibitors | AID 1347044, 2019 | shares compounds with hNpr1 antagonist; calls by dose curve; further: nearly all actives have a fitted effect of over 70% in size
Npr2 selectivity: Natriuretic polypeptide receptor (hNpr2) antagonism - Subtype selectivity assay | HEK293 hNpr2 GloSensor cGMP luminescence, CNP-stimulated | shares compounds with hNpr1 antagonist | AID 1347046, 2019 | Potency, µM (highest dose often 57.6 µM), for inactives: top-dose activity change, negative = inhibition, hits mostly inhibitors | actives 67% (n = 1,400); calls by dose curve; further: nearly all actives have a fitted effect of over 70% in size
FLuc counter: Natriuretic polypeptide receptor (hNpr1) antagonism - Confirmation firefly luciferase (FLuc) inhibition counterscreen | shares compounds with hNpr1 antagonist | purified FLuc enzyme, luminescence, Km substrate | Potency, µM (top dose mostly 57.6 µM), without a hit: top-dose activity change, negative = inhibition, hits mostly inhibitors | actives 0.7% (n = 1,400) | AID 1347047, 2019; further: 0% is about no effect
GloSensor cGMP: Natriuretic polypeptide receptor (hNpr1) antagonism - Counterscreen GloSensor control cell line; shares compounds with hNpr1 antagonist; HEK293 GloSensor cGMP, SNP-stimulated, luminescence; Potency, µM (series often up to 57.6 µM), without a hit: top-dose activity change, negative = inhibition, usual class: inhibitors; actives 69% (n = 1,400); calls by dose curve; further: on the % scale 0 is the no-effect control and ±100 the full control effect; nearly all actives have a fitted effect of over 70% in size
Starred values were filed as active, the others as inactive; [ ] = another dose, or the depositor's remark. Compounds with a hit are over-represented: about 10% of the library has one in this group of screens. Unless noted, the call rests on the fitted dose curve; in most records, active means well fitted curve in the direction sought with a large enough effect; inconclusive means small, poorly fitted or top-dose-only effect, or another doubt; inactive means no such curve, though single readings can be large; an effect the other way counts as inactive or inconclusive. Potency means the concentration at half of the fitted maximal effect.

How did CCc1noc(CC2CCOC3(CCN(S(=O)(=O)c4cccc(OC)c4)CC3)C2)n1 (stereo unspecified) do in these assays?
3T3 cytotox: inconclusive; hNpr1 antagonist: 16µM*; HEK293 tox: inconclusive; FLuc inh: inactive; GPT2 inhibitor: 0%; NPR1 antag cnf: 22µM*; Npr2 selectivity: 22µM*; FLuc counter: -1%; GloSensor cGMP: 19µM*

How did CNC(=O)[C@@H]1CN2CCN(C(=O)CC3CCCC3)C[C@@H]2[C@H]1c1ccccc1 do in these assays?
3T3 cytotox: inconclusive; HEK293 tox: -21%

How did O=C(c1ccccc1Cl)N1CCN(c2cc(-c3ccc(Cl)cc3)[nH]n2)CC1 do in these assays?
3T3 cytotox: inconclusive; hNpr1 antagonist: 7.9µM*; HEK293 tox: inconclusive; FLuc inh: inactive; GPT2 inhibitor: -14%; NPR1 antag cnf: 14µM*; Npr2 selectivity: 14µM*; FLuc counter: -5%; GloSensor cGMP: 11µM*

Results for COc1ccc(CN2CC(Oc3ccccc3C(=O)NC3CC3)C2)c(OC)c1 ?
3T3 cytotox: -27%; hNpr1 antagonist: -2%; HEK293 tox: inconclusive; FLuc inh: inactive; GPT2 inhibitor: inactive

How did O=C(Nc1cccc(Cl)c1)c1ccc2nc(-c3ccncc3)oc2c1 do in these assays?
3T3 cytotox: inconclusive; HEK293 tox: inconclusive; GPT2 inhibitor: -6%

What do the screens show for `Cc1nn(C)c(C)c1C(C)NC(=O)c1ccc(CC2CCN(C(=O)C3CC3)CC2)cc1` (stereo unspecified)?
3T3 cytotox: inconclusive; hNpr1 antagonist: 11µM*; HEK293 tox: inconclusive; FLuc inh: inactive; GPT2 inhibitor: inactive; NPR1 antag cnf: 17µM*; Npr2 selectivity: 17µM*; FLuc counter: 8%; GloSensor cGMP: 15µM*

Results for CC(C)n1nc(OC(C)(C)C(=O)NCCOc2ccccc2)c2cc(CN3CCOCC3)ccc21 ?
3T3 cytotox: inconclusive; hNpr1 antagonist: -1%; HEK293 tox: inconclusive; FLuc inh: inactive; GPT2 inhibitor: inactive

How did Fc1ccc(CN2CCC(Oc3ccccc3-c3nc(-c4cnccn4)no3)C2)cc1F (stereo unspecified) do in these assays?
3T3 cytotox: inconclusive; hNpr1 antagonist: -18%; HEK293 tox: 25µM*; FLuc inh: inactive; GPT2 inhibitor: -3%; NPR1 antag cnf: inconclusive; Npr2 selectivity: -29%; FLuc counter: -16%; GloSensor cGMP: 0%

What do the screens show for `Cn1cc(-c2ccc(O)c(F)c2)c2nc(COc3ccc(Cl)cc3)cn2c1=O`?
3T3 cytotox: 32µM*; hNpr1 antagonist: 14µM*; HEK293 tox: 32µM*; FLuc inh: inactive; GPT2 inhibitor: -8%[88.5 µM]; NPR1 antag cnf: 31µM*; Npr2 selectivity: 31µM*; FLuc counter: inconclusive; GloSensor cGMP: 28µM*

What do the screens show for `CN(Cc1noc(C2CCCC2)n1)c1cc(C2CC(O)C2)ncn1` (stereo unspecified)?
3T3 cytotox: inconclusive; hNpr1 antagonist: inconclusive; HEK293 tox: -44%; FLuc inh: inactive; GPT2 inhibitor: 5%[11.5 µM]; NPR1 antag cnf: 22µM*; Npr2 selectivity: inconclusive; FLuc counter: 1%; GloSensor cGMP: 22µM*

Results for COc1cccc(CC(=O)N2CCN(C(=O)c3nnn4c3COC(c3ccc(C)cc3)C4)CC2)c1 (stereo unspecified) ?
3T3 cytotox: -7%; hNpr1 antagonist: inconclusive; HEK293 tox: inconclusive; FLuc inh: inactive; GPT2 inhibitor: inactive; NPR1 antag cnf: 24µM*; Npr2 selectivity: inconclusive; FLuc counter: 4%; GloSensor cGMP: inconclusive

What do the screens show for `O=C(c1ccccc1F)N1CCC(n2cc(-c3nc(-c4ccccc4)no3)nn2)C1` (stereo unspecified)?
3T3 cytotox: inconclusive; hNpr1 antagonist: 14µM*; HEK293 tox: inconclusive; FLuc inh: inactive; GPT2 inhibitor: inactive; NPR1 antag cnf: 22µM*; Npr2 selectivity: 22µM*; FLuc counter: -13%; GloSensor cGMP: 17µM*

What do the screens show for `O=C(N[C@H]1CO[C@H]2[C@@H]1OC[C@@H]2n1nnnc1Oc1ccc2c(c1)OCO2)c1ccc(C(F)(F)F)cc1`?
3T3 cytotox: inconclusive; hNpr1 antagonist: 7.9µM*; HEK293 tox: inconclusive; FLuc inh: inactive; GPT2 inhibitor: inactive; NPR1 antag cnf: 6.9µM*; Npr2 selectivity: 8.6µM*; FLuc counter: -3%; GloSensor cGMP: 5.4µM*

What do the screens show for `O=C(Nc1cccc(F)c1)N1Cc2[nH]cnc2C[C@H]1c1nc(-c2ccc(F)c(Cl)c2)no1`?
3T3 cytotox: inconclusive; hNpr1 antagonist: -16%; HEK293 tox: inconclusive; FLuc inh: inconclusive; GPT2 inhibitor: -6%

How did O=C(c1ccc(OC(F)(F)F)cc1)N1CCN(c2cc(-c3ccc(Cl)cc3)[nH]n2)CC1 do in these assays?
3T3 cytotox: 18µM*; hNpr1 antagonist: 11µM*; HEK293 tox: 32µM*; FLuc inh: inactive; GPT2 inhibitor: -13%; NPR1 antag cnf: 19µM*; Npr2 selectivity: 22µM*; FLuc counter: 3%; GloSensor cGMP: 19µM*

Results for Cc1cccc(C(=O)N2CC(N(Cc3ccccn3)S(C)(=O)=O)C2)c1 ?
3T3 cytotox: -3%; HEK293 tox: 2%; GPT2 inhibitor: inactive

Results for COc1cccc(CC(=O)N2CCC3(CC2)CC(c2nc(C)no2)N(C)C3)c1 (stereo unspecified) ?
3T3 cytotox: -18%; HEK293 tox: -5%; GPT2 inhibitor: -8%

What do the screens show for `Cn1nc(C2CCCN(C(=O)CCC3CCCC3)C2)n(Cc2ccccc2)c1=O` (stereo unspecified)?
3T3 cytotox: inconclusive; HEK293 tox: -21%; GPT2 inhibitor: inactive
